Screens deposited in PubChem by National Center for Advancing Translational Sciences (NCATS).
In the library only some 21% were active in any assay of this set; here they are far more common.
RORgamma inh – inhibitors of mouse ROR gamma transcriptional activity; Drosophila S2 Gal4-RORgamma UAS-luciferase reporter, 20 h; Potency, µM (highest dose often 53.6 µM), inactives show at the top dose activity change, negative = inhibition, most hits filed as inhibitors; 310,000 compounds, 5.4% hits; P51450; note: potency is the fitted concentration of half-maximal effect; nearly all actives have a fitted effect of over 60% in size
Target sequence (P51450 whole entry, looked up, the tested form may be a part): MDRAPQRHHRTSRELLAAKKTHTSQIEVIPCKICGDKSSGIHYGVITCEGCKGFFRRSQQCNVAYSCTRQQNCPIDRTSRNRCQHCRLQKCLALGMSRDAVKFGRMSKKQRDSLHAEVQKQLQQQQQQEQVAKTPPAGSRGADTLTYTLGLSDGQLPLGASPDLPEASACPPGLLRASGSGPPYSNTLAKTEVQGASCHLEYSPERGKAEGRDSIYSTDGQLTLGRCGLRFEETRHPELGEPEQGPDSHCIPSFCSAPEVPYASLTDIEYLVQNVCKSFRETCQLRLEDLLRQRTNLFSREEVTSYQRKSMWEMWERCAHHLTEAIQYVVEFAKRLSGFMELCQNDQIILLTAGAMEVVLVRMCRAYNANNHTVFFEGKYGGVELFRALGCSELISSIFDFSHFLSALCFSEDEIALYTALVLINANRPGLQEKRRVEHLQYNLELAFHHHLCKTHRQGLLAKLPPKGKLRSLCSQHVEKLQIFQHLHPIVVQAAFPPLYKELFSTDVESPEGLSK
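A Gal4/UAS one-hybrid system in insect cells: metallothionein-promoter Gal4–ROR gamma fusion plus Photinus luciferase reporter. Copper sulfate 700 uM final, 20 hr ambient incubation, luminescent detection after 10 min with reagent.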
Gal4-VP16 FLuc – inhibits Gal4-VP16 luciferase reporter, ROR gamma counter-screen. Drosophila S2 Gal4-VP16 UAS-luciferase, luminescence, 20 h. Potency, µM (top dose mostly 53.6 µM), without a hit: top-dose activity, negative = inhibition, actives largely listed as inhibitors. 310,000 compounds, 3.5% hits. AID 2546;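 note: Gal4-VP16 expression switched on by copper sulfate through the metallothionein promoter; potency is the fitted concentration of half-maximal effect; nearly all actives have a fitted effect of over 50% in size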
IL1B secr inh – inflammasome signaling inhibition, IL-1 beta readout. THP-1 LPS/ATP IL-1B secretion, AlphaLISA, 16 h; stronger effect = lower value. activity change, % at 57.5 µM. 360,000 compounds, 4.7% hits; in the data active = activity change below about -50%; inconclusive = mostly about -30% to -49%
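THP-1 cells pretreated 1 hr with compounds (up to 57.5 uM final), then stimulated with LPS (250 ng/mL final) plus ATP (1.25 mM final); secreted IL-1B measured by AlphaLISA after 16 hr, decreased signal indicating inhibition.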
ELG1 repair inh – inhibitors of ELG1-dependent DNA repair in HEK293T cells. HEK293T ELG1-luciferase reporter, luminescence, 16 h; DNA damage induced by 5-fluorouridine. Potency, µM (top dose mostly 46.1 µM), inactives show at the highest dose activity change, negative = inhibition, usual class: inhibitors. 330,000 compounds, 2.3% hits. AID 504467; note: potency is the fitted concentration of half-maximal effect; nearly all actives have a fitted effect of over 55% in size
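Step one: seed 2,000 cells per well. Step two: pin-transfer compound or DMSO alongside 5-fluorouridine. Step three: incubate 16 hr, 37 °C, 5% CO2. Step four: add ONE-Glo, wait 30 min, read luminescence.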
DT40 TDP1 no CPT – qHTS for Inhibitors of human tyrosyl-DNA phosphodiesterase 1 (TDP1): qHTS in cells in absence of CPT | DT40 Tdp1-/- hTDP1 cells, no CPT, ATP luminescence, 48 h | Potency, µM (series often up to 46.2 µM), for the others: at the top dose activity change, negative = growth inhibition, most hits filed as inhibitors | 420,000 compounds, 15% hits | AID 686978, 2013; note: potency is the fitted concentration of half-maximal effect; nearly all actives have a fitted effect of over 55% in size
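Stably hTDP1-transfected Tdp1-null chicken DT40 cells were treated with library compounds minus camptothecin and grown for at least 48 hr at 37 °C, after which cellular ATP was quantified by luminescence.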
TDP1 cell CPT – DT40-hTDP1 cell growth loss with CPT | chicken DT40 Tdp1-/-;hTDP1 cells + 20 nM CPT, ATP luminescence, 48 h | Potency, µM (titrated, usually from 46.2 µM), for the others: top-dose activity change, negative = growth inhibition, usual class: inhibitors | 420,000 compounds, 12% hits; note: potency is the fitted concentration of half-maximal effect; nearly all actives have a fitted effect of over 55% in size
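Chicken DT40 Tdp1-/- cells complemented with human TDP1, 400 cells/well, exposed to compounds plus 20 nM camptothecin for at least 48 h at 37 C; viability read as ATP content by CellTiter-Glo luminescence.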
Starred values were filed as active, the others as inactive; ? = inconclusive; nt = not tested or not shown; ! = not active in a repeat; [ ] = another dose, or the depositor's remark. Unless noted, calls come from the whole dose curve; as a rule, active = well fitted curve in the direction sought with a large enough effect; inconclusive = small, poorly fitted or top-dose-only effect, or another doubt; inactive = no such curve, though single readings can be large; an effect the other way counts as inactive or inconclusive. % is set by controls: 0 for no effect and ±100 for the full control effect.

SMILES | RORgamma inh | Gal4-VP16 FLuc | IL1B secr inh | ELG1 repair inh | DT40 TDP1 no CPT | TDP1 cell CPT
O/N=C(\Cn1ccnc1)c1ccccc1 | nt | nt | 18 | nt | -11% | 3%
COc1ccc(CC(=O)NCC(=O)N/N=C/c2sccc2C)cc1 | -9% | -1% | -7 | 12% | 2% | 1%
c1cc2cc(-c3c(-c4ccc5c(c4)OCO5)noc3-c3ccsc3)ccc2[nH]1 | 37% | -7% | -57* | ? | 3.2µM*! | ?
COc1cccc(NCc2nnc(SC(C(=O)N(C)C)c3ccccc3)n2C2CCCCC2)c1 (stereo not drawn) | nt | nt | nt | nt | -27% | 6%
CN(C)c1ccc(CNc2nc3ccccc3s2)cc1 | 5µM* | 7.9µM* | nt | ? | nt | nt
Cn1cccc1C(=O)N/N=C/c1c(Cl)cccc1Cl | -20% | 1% | -21 | ? | -16% | -28%
Cc1ccc(-c2nc3scc(CCNC(=O)Cc4ccc(Cl)cc4)n3n2)cc1 | nt | nt | nt | nt | 18µM* | 15µM*
CN1CCN(NC(=O)Nc2cc(Cl)cc(Cl)c2)CC1 | ? | -5% | ? | -8% | ? | ?
S=c1[nH]nc(-c2cccs2)n1/N=C/c1cn(-c2ccccc2)nc1-c1cccs1 | 7.9µM* | ? | nt | ? | -29% | 5%
FC(F)(F)c1cc(CCN2CCNC[C@@H]2CC2CCCCC2)cc(C(F)(F)F)c1 | nt | nt | -101* | 13% | ? | 23µM*
COC(=O)c1sc(N2C(=O)c3oc4ccccc4c(=O)c3C2c2cccs2)nc1C (stereo not drawn) | -16%[0.365 µM] | nt | -7 | -1% | 16µM* | 18µM*
O=C(COc1ccc(Cl)cc1Cl)NCc1ccco1 | ? | -18% | -15 | ? | -7% | -19%
Cc1ccc(-c2cc(NC(=O)COc3ccc(Cl)cc3C)on2)cc1 | nt | nt | nt | nt | -22% | -12%
CCCc1cnc(Nc2nc(C(N)Cc3ccc(C(F)(F)F)cc3)cs2)nc1 (stereo not drawn) | nt | nt | ? | nt | 21µM* | ?
CCc1nnc(NC(=O)CSCc2cc(=O)n3nc(C)sc3n2)s1 | -15% | -1% | 12 | ? | ? | ?
O=C(Nc1c(Cl)ccc2nsnc12)c1ccc(Br)o1 | nt | nt | -12 | nt | -27% | -19%
O=C(Cc1n[nH]c(=O)c2ccccc12)OCC(=O)c1ccccc1 | nt | nt | 30 | ? | 2% | -21%
C=CCNC(=S)Nc1ccccc1-c1nnc2n1CCCCC2 | 0% | 4% | 15 | 15% | -3% | 2%
CC1CCC(NC(=O)C(Cc2ccccc2)n2cccc2)CC1 (stereo not drawn) | ? | -21% | -26 | 2% | ? | ?
COC(=O)c1ccc(NC2(C#N)C(=O)Nc3ccccc32)cc1 (stereo not drawn) | 16% | -3% | 7 | 0% | 23µM* | ?
CC(C)(CN1CCCC1)NS(=O)(=O)c1ccccc1 | 27% | 1% | 0 | 9% | 10% | -2%
Cc1cc(C)nc(/N=C(\N)Nc2ccc(F)c([N+](=O)[O-])c2)n1 | -22% | 1% | -92* | ? | ? | ?
CC12c3ccccc3C(c3ccccc31)C1C(=O)N(c3cccnc3)C(=O)C12 (stereo not drawn) | -11% | 8% | 20 | -7% | 15µM* | ?
COc1cccc(-n2c(SCC(=O)NCCC3=CCCCC3)nc3n[nH]c(C)c3c2=N)c1 | -39% | -2% | 19 | 16µM* | 15µM* | 16µM*
COC(=O)c1ccccc1NC(=O)c1cnc(Nc2ccc(OC)cc2)c2ccccc12 | nt | nt | nt | nt | 9.2µM* | 23µM*
SMILES | RORgamma inh | Gal4-VP16 FLuc | IL1B secr inh | ELG1 repair inh | DT40 TDP1 no CPT | TDP1 cell CPT
COc1cc(/C=N/Nc2nc(Nc3ccccc3)nc(-n3nc(C)cc3C)n2)cc(OC)c1OC | 5µM* | 6.3µM* | -64* | 1.8µM* | 18µM* | 23µM*
COC(=O)c1c(NC(=O)c2cccc(N3C(=O)CCC3=O)c2)sc2c1CCN(C(C)=O)C2 | -38% | 4% | -3 | -6% | -10% | 5%
NC(N)=NCC1COc2ccccc2O1 (stereo not drawn) | 13% | -10% | nt | nt | ? | -20%
Cc1ccc(S(=O)(=O)N2CCCCC2CCNC(=O)C(=O)NC2CCCC2)cc1 (stereo not drawn) | nt | nt | 7 | ? | 21µM* | ?
CC(c1nnnn1C(C)(C)C)N(Cc1cccnc1)Cc1ccccc1Cl (stereo not drawn) | ? | 1% | ? | -2% | ? | ?
O=C(NNC(=S)NCc1ccccc1)c1ccc(Br)o1 | 8.9µM* | -23% | 32 | 4% | ? | -23%
CN1c2cccc3cccc(c23)N(C)C1c1cccs1 | -26% | -23% | 2 | -26% | -14% | -4%
CCCC1=C(C(=O)OCC)C(c2cccs2)n2ncnc2N1 (stereo not drawn) | -45% | -4% | 6 | 0% | ? | -13%
COC(CNC(=O)Cn1nc(Cc2ccncc2)c2ccccc2c1=O)OC | 8% | 2% | -8 | 2% | -20% | 3%
O=C(CN1C(=O)c2cccc3cccc1c23)N1CCc2ccccc2C1 | 24% | 3% | -14 | ? | 12µM* | 21µM*
CNC(=O)C1Cc2c(-c3ccc4c(c3)OCO4)ccnc2O1 (stereo not drawn) | nt | nt | -10 | nt | -28% | -30%
Cc1cc(C)n(-c2nc(NCCCN(C)C)c3c4c(sc3n2)COC(C)(C)C4)n1 | ? | 1% | -62* | 5% | ? | 0%
C=CCN(CC=C)C(=O)C1c2ccccc2Oc2ccccc21 | nt | nt | 0 | nt | ? | 26µM*
C=CC(=O)Nc1cccc(Oc2cc(Cl)nc3[nH]ccc23)c1 | nt | nt | -72* | -27% | ? | 16µM*
CCOC(=O)c1c(CN2CCN(C)CC2)oc2ccc(OC)cc12 | -33% | 3% | ? | 0% | -5% | -1%
